Compound activity: PubChem, National Center for Advancing Translational Sciences (NCATS)
KAT2A inh – blocks human GCN5L2 histone acetyltransferase | Q92830 | GCN5L2 HAT assay, ThioGlo1 CoA-SH fluorescence | Potency, µM (doses to about 58.9 µM), for the others: top-dose activity change, negative = inhibition, actives largely listed as inhibitors | hit rate 0.21% among 390,000; further: on the % scale 0 is the no-effect control and ±100 the full control effect
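Free CoA generated was detected with ThioGlo1 (50uM) fluorescence at Ex340nm/Em540nm, read immediately and after 20 min at room temperature. Enzyme, 20 nM in HEPES pH 7.5 buffer, saw compounds 15 min before adding 75uM H3(1-25) peptide and 70uM acetyl-CoA.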
PKM2 act – activators of human pyruvate kinase M2; hit rate 0.34% among 260,000; purified PKM2, Kinase-Glo ATP luminescence, activation; response scale: 0% is enzyme alone, no compound; Potency, µM (titrated, usually from 57.5 µM), for inactives: at the highest dose activation, hits mostly activators; P14618; further: on the % scale 0 is the no-effect control and ±100 the full control effect; nearly all actives have a fitted effect of over 55% in size
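ATP formation by purified human PK-M2, quantified via coupled luciferase luminescence after 1 h at room temperature with 0.1 mM ADP and 0.5 mM PEP final.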
Mito fusion act – mitochondrial division inhibition or fusion activation | hit rate 0.23% among 320,000 | Potency, µM (top dose mostly 46.1 µM), for the others: top-dose growth rescue (activation), usual class: activators | S. cerevisiae fusion-defective mutant growth rescue, CellTiterGlo 48 h; further: % of control where 0% means no effect; nearly all actives have a fitted effect of over 45% in size
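Compounds are tested for their ability to restore growth of mitochondrial fusion-defective yeast strains at non-permissive 37C in YPEG medium over 48 hours. Viability is quantified by luciferase luminescence.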
GLS inhibitor – glutaminase GLS (human) inhibition | GLS enzymatic activity, qHTS titration | Potency, µM (series often up to 45.5 µM), without a hit: top-dose activity change, negative = inhibition, hits mostly inhibitors | AID 624170 | O94925 | hit rate 0.21% among 410,000; further: on the % scale 0 is the no-effect control and ±100 the full control effect
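Coupled fluorescence readout: glutamate oxidase/HRP/Amplex Red detect glutamate formed by hKGA from L-glutamine (1 mM solution added). Buffer 45 mM KH2PO4 pH 8.2, 0.02% Tween-20; reads at t0 and 30 min RT.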
PLK1 PBD block – blocks phosphopeptide binding to human PLK1 polo-box domain; P53350; Plk1 PBD binding of FITC phosphopeptide, fluorescence polarization; Potency, µM, without a hit: max response, negative = inhibition, actives largely listed as inhibitors; hit rate 2.8% among 360,000; AID 720504; further: series mostly up to about 57 µM; on the % scale 0 is the no-effect control and ±100 the full control effect; nearly all actives have a fitted effect of over 65% in size
VDR inh – vitamin D3 receptor (human) inhibition | VDR-SRC2-3 peptide fluorescence polarization, 2 h | hit rate 0.93% among 400,000 | Potency, µM, without a hit: max response, negative = inhibition, most hits filed as inhibitors; further: on the % scale 0 is the no-effect control and ±100 the full control effect
Target sequence (P11473 whole entry, looked up): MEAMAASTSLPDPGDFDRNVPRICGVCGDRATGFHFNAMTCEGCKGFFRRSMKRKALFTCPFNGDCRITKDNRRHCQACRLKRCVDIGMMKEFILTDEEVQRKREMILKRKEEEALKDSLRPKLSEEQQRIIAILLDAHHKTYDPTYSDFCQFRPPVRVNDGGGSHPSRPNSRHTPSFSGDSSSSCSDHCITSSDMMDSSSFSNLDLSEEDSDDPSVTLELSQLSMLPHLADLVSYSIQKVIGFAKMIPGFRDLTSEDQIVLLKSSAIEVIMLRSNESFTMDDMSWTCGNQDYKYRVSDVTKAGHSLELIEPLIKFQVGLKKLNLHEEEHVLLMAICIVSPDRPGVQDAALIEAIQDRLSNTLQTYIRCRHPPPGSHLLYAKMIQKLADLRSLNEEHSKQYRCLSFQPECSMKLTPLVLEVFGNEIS
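FP read-out; VDR + SRC2-3 coactivator peptide; 23 nl compound by pintool; 2 h RT incubation; reagents held at 4 deg C, protected from light.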
* = called active by the depositor; u = inconclusive; x = no result given; [ ] = remark or other dose. Hits are enriched below; roughly 3.4% of the tested compounds scored in any of these assays. The call rests on the fitted dose curve; in most records, active means well fitted curve in the direction sought with a large enough effect; inconclusive means small, poorly fitted or top-dose-only effect, or another doubt; inactive means no such curve, though single readings can be large; an effect the other way counts as inactive or inconclusive. Potency means the concentration at half of the fitted maximal effect.

SMILES | KAT2A inh | PKM2 act | Mito fusion act | GLS inhibitor | PLK1 PBD block | VDR inh
CC(C)/C(=N\NS(=O)(=O)c1ccc(Br)cc1)c1cccs1 | 1.1% | -1.4% | 1.8% | 4.5% | 23.8µM* | -11.0%
O=C(Nc1cccc(Oc2ccc(C(=O)O)c(C(=O)O)c2)c1)c1ccc(-c2ccccc2)cc1 | -1.2% | 27.1% | 2.5% | u | 18.9µM* | 2.0%
CC1CCN(C2CCN(S(=O)(=O)c3ccc(C(F)(F)F)cc3)CC2)CC1 | -4.4% | -1.5% | 11.2µM* | 0.0% | -9.4% | -18.6%
COc1cc(C(=O)N/N=C/c2ccc3c(c2)c2ccccc2n3C)ccc1O | -8.7% | -2.1% | 5.1% | -8.6% | -4.4% | -2.3%
CCN1CCC(O)(C(C(=O)O)c2ccccc2)CC1 (stereo not drawn) | x | x | x | -1.6% | -4.4% | 3.1%
O=C(CNc1ccc(Br)cc1)c1ccc(Br)s1 | 1.2% | x | 4.5% | -12.8% | -0.1% | u
COc1ccc(N2CCN(C(=O)CSc3ccccc3N)CC2)cc1 | -11.8% | 7.6% | -2.2% | 27.0% | 23.8µM* | -4.3%
COC(=O)[C@H](CC(C)C)NC(=O)c1cc2c(cn1)[nH]c1ccccc12 | -6.3% | x | 4.4% | -14.6% | 3.77µM* | u
C=CCn1c(N)c(C(=O)NCCC2=CCCCC2)sc1=S | u | 0.5% | 4.7% | -7.3% | 7.52µM* | u
Fc1ccc(-c2n[nH]c(=S)n2Cc2ccccc2)cc1 | -16.3% | x | -14.4% | 27.3% | -9.3% | -15.7%
Cc1ccc(S(=O)(=O)Nc2cccc3ccccc23)cc1 | x | x | x | x | x | 15.0%
Cc1c(Cc2ccccc2)sc(NC(=O)/C=C/c2cccc3ccccc23)c1C(N)=O | 20.4% | 0.4% | -4.1% | u | 7.52µM* | u
CCN(C[C@H]1N[C@@](CC)(C(=O)OC)[C@H]2C(=O)N(C)C(=O)[C@@H]12)C(=O)c1ccccc1 | -1.5% | x | x | -2.9% | -13.0% | -15.3%
CC(C)(CCC(=S)N1CCOCC1)C1CCCCC1 | 1.2% | 2.4% | -15.9% | u | 11.9µM* | u
CCCCC/C=C\C\C=C/C=C/C=C/[C@@H](SCC(N)C(=O)O)[C@@H](O)CCCC(=O)O (stereo partly drawn) | x | x | x | x | x | 7.4%
O=C(COC(=O)CC1CC2CCC1C2)Nc1cccc(S(=O)(=O)NC2=NCCCCC2)c1 (stereo not drawn) | -0.3% | -5.1% | -3.5% | u | 21.2µM* | u
O=C(COc1ccc(Cl)cc1)Nc1cnn(Cc2c(Cl)cccc2Cl)c1 | 0.8% | -1.4% | -0.8% | 8.9% | -8.6% | 89.1µM*
COc1ccc(NC(=O)C(=O)NCC2CCCN2S(=O)(=O)c2cc(C)ccc2C)cc1 (stereo not drawn) | -18.5% | x | 11.3% | -2.3% | -0.2% | 14.1%
CC1=C(C)NC(=S)SC1 | -4.8% | 1.5% | -4.8% | 23.4% | 26.7µM* | -15.1%
COCCn1c(=O)c(-c2cc(F)cc(F)c2)nc2cnc(N3CCN(C)CC3)nc21 | -18.2% | x | x | x | x | -3.8%
Cn1c(=O)c(C#N)c(-c2ccc(F)cc2)c2cc(C(=O)c3cc(Cl)cc(Cl)c3O)cnc21 | -11.4% | 2.6% | -0.3% | 17.4% | 26.7µM* | 4.0%
Cc1cc(C2=NNC(=NC3CCCCC3)SC2)c(C)n1-c1c(C)n(C)n(-c2ccccc2)c1=O | -9.3% | -2.8% | -4.3% | -4.9% | -17.9% | -12.0%
N#CC(C#N)=C1C=CC=CN1/C(=C\c1ccco1)C(=O)c1ccccc1 | 0.2% | 17.8% | -4.5% | 2.5% | 11.9µM* | 14.1µM*
CC(=O)[C@@H]1CC[C@@H]2[C@@H]3C[C@H](C)C4=CC(=O)CC[C@@]4(C)[C@H]3[C@H](O)C[C@]21C | 11.3%[21.4 µM] | x | x | -0.4%[20 µM] | x | -10.2%
Cc1ccc(S(=O)(=O)SCCCSS(=O)(=O)c2ccc(C)cc2)cc1 | x | x | x | 15.3% | 2.38µM* | 50.1µM*
CCOc1ccc(C2C(C(=O)c3ccc(C)o3)=C(O)C(=O)N2c2cc(C)on2)cc1OC (stereo not drawn) | -11.8% | 1.3% | -3.4% | 8.6% | -8.3% | -6.1%
